In PubChem BioAssay (NCI):
The panel holds about 83,000 compounds, 20% with a hit somewhere; the sample as a whole holds those more often.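 How to read the values: 0–100, growth inhibition (40 = 60% inhibited); 0, no net growth; -100 to 0, cell death (-40 = 40% of starting cells died; -100 = all dead).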 Activity calls are given as the source filed them. How the source made its calls: active means growth percent below 10; inactive means the rest.

Tests used:
Experiment in all cases: NCI-60 one-dose screen, 48 h (100 = growth as untreated, 0 = no growth, -100 = all killed)
K-562 leukemia = settings: 10 µM unless noted
MALME-3M melanoma = settings: 10 µM unless noted
MDA-MB-231 breast = settings: 10 µM unless noted
RXF 393 renal = settings: 10 µM unless noted
SF-268 CNS = settings: 10 µM unless noted
SF-295 CNS = settings: 10 µM unless noted
SF-539 CNS = settings: 10 µM unless noted
UACC-257 melanoma = settings: 10 µM unless noted
M14 melanoma = settings: 10 µM unless noted
HCT-15 colon = settings: 10 µM unless noted
HT29 colon = settings: 10 µM unless noted
SNB-75 CNS = settings: 10 µM unless noted
SNB-19 CNS = settings: 10 µM unless noted
U251 CNS = settings: 10 µM unless noted
PC-3 prostate = settings: 10 µM unless noted
SK-MEL-5 melanoma = settings: 10 µM unless noted
UACC-62 melanoma = settings: 10 µM unless noted
LOX IMVI melanoma = settings: 10 µM unless noted
SK-MEL-28 melanoma = settings: 10 µM
SK-MEL-2 melanoma = settings: 10 µM unless noted

Measured: growth

O=c1[nH]nnc2c1ncn2C1OC(CO)C(O)C1O (stereo not given)
inactive: K-562 leukemia 31.5% | MALME-3M melanoma 57.5% | MDA-MB-231 breast 55.2% | RXF 393 renal 80.7% | SF-268 CNS 67.6% | SF-295 CNS 20.2% | SF-539 CNS 67.2% | UACC-257 melanoma 65.2% | M14 melanoma 36.2% | HCT-15 colon 66.5% | HT29 colon 50.4% | SNB-75 CNS 44.8% | SNB-19 CNS 105% | U251 CNS 97.7% | PC-3 prostate 50.6% | SK-MEL-5 melanoma 91.8% | UACC-62 melanoma 58% | LOX IMVI melanoma 22.6% | SK-MEL-28 melanoma 102%
active: SK-MEL-2 melanoma 6%

COC(=O)[C@H](NC(=O)C1(C)CCC[C@]2(C)[C@H]3C[C@H]4C(C(C)C)=C[C@]3(CC[C@@H]12)[C@@H]1C(=O)CCC(=O)[C@@H]14)C(C)C (stereo not given in full)
inactive: K-562 leukemia 96.9% | MALME-3M melanoma 104% | MDA-MB-231 breast 90.8% | RXF 393 renal 105% | SF-268 CNS 96.5% | SF-295 CNS 94.8% | SF-539 CNS 100% | UACC-257 melanoma 104% | M14 melanoma 102% | HCT-15 colon 95.3% | HT29 colon 109% | SNB-75 CNS 83.7% | SNB-19 CNS 92.9% | U251 CNS 99.1% | PC-3 prostate 90.8% | SK-MEL-5 melanoma 101% | UACC-62 melanoma 84.4% | LOX IMVI melanoma 90.5% | SK-MEL-28 melanoma 99.7% | SK-MEL-2 melanoma 116%

CN1CCN(Cc2ccc(NC(=O)c3cncc(C#Cc4nc(N)nc5[nH]ncc45)c3)cc2C(F)(F)F)CC1
inactive: MALME-3M melanoma 68.6% | MDA-MB-231 breast 100% | RXF 393 renal 79.2% | SF-268 CNS 102% | SF-295 CNS 108% | SF-539 CNS 104% | UACC-257 melanoma 83.1% | M14 melanoma 89.4% | HCT-15 colon 97.8% | HT29 colon 55.3% | SNB-75 CNS 85% | SNB-19 CNS 108% | U251 CNS 107% | PC-3 prostate 108% | SK-MEL-5 melanoma 90.2% | UACC-62 melanoma 89.3% | LOX IMVI melanoma 88.1% | SK-MEL-28 melanoma 94.3% | SK-MEL-2 melanoma 92.4%
active: K-562 leukemia 4.75%

O=C(NCc1ccccc1)C1CN(c2ccc(Cl)cc2)N(c2ccc(Cl)cc2)C1=O (stereo not given)
inactive: K-562 leukemia 35.1% | MALME-3M melanoma 73.8% | MDA-MB-231 breast 91.3% | RXF 393 renal 81.1% | SF-268 CNS 82.4% | SF-295 CNS 76.3% | SF-539 CNS 93.4% | UACC-257 melanoma 79.4% | M14 melanoma 74.9% | HCT-15 colon 59.5% | HT29 colon 48.8% | SNB-75 CNS 82.9% | SNB-19 CNS 84.9% | U251 CNS 84.2% | PC-3 prostate 67.9% | SK-MEL-5 melanoma 83.3% | UACC-62 melanoma 58.7% | LOX IMVI melanoma 88.4% | SK-MEL-28 melanoma 88.9% | SK-MEL-2 melanoma 85.8%

O=C(CSc1nc2ccccc2c(=O)n1-c1ccccc1)Nc1ccc(C(=O)/C=C/c2ccc(Cl)cc2)cc1
inactive: K-562 leukemia 90.8% | MALME-3M melanoma 95.5% | MDA-MB-231 breast 93.3% | RXF 393 renal 127% | SF-268 CNS 115% | SF-295 CNS 105% | SF-539 CNS 113% | UACC-257 melanoma 89.6% | M14 melanoma 101% | HCT-15 colon 98.1% | HT29 colon 100% | SNB-75 CNS 114% | SNB-19 CNS 96.1% | U251 CNS 106% | PC-3 prostate 103% | SK-MEL-5 melanoma 103% | UACC-62 melanoma 86% | LOX IMVI melanoma 101% | SK-MEL-28 melanoma 106% | SK-MEL-2 melanoma 99.9%

CNCCNc1nc2ccccc2c2c(=O)c3cccc(C)c3sc12
active: K-562 leukemia -52.5% | MALME-3M melanoma -11.3% | MDA-MB-231 breast -18% | M14 melanoma -40.9% | HCT-15 colon -21.3% | HT29 colon -25.6% | LOX IMVI melanoma -85.6% | SK-MEL-28 melanoma -60.1%
inactive: RXF 393 renal 50.8% | SF-268 CNS 53.7% | SF-295 CNS 76% | SF-539 CNS 52.4% | UACC-257 melanoma 82% | SNB-75 CNS 38.4% | SNB-19 CNS 53.2% | U251 CNS 25.4% | PC-3 prostate 41.4% | SK-MEL-5 melanoma 46.3% | UACC-62 melanoma 42% | SK-MEL-2 melanoma 91.4%

NNC(=O)CNC(=O)Nc1n[nH]c(=S)s1
inactive: K-562 leukemia 90.3% | MALME-3M melanoma 87% | MDA-MB-231 breast 112% | RXF 393 renal 124% | SF-268 CNS 107% | SF-295 CNS 94% | SF-539 CNS 109% | UACC-257 melanoma 99.9% | M14 melanoma 93.5% | HCT-15 colon 109% | HT29 colon 95.9% | SNB-75 CNS 92.1% | SNB-19 CNS 106% | U251 CNS 105% | PC-3 prostate 95.9% | SK-MEL-5 melanoma 105% | UACC-62 melanoma 104% | LOX IMVI melanoma 98.1% | SK-MEL-28 melanoma 106% | SK-MEL-2 melanoma 97.7%

CCOC(=O)c1cc2c(n1Cc1ccccc1)-c1oncc1CCC2
inactive: K-562 leukemia 24.1% | MALME-3M melanoma 39.2% | MDA-MB-231 breast 74.4% | RXF 393 renal 84.6% | SF-268 CNS 88.7% | SF-295 CNS 98.2% | SF-539 CNS 83.3% | UACC-257 melanoma 82.5% | M14 melanoma 68% | HCT-15 colon 45.7% | HT29 colon 37.7% | SNB-75 CNS 75.6% | SNB-19 CNS 88.1% | U251 CNS 85.8% | PC-3 prostate 80.6% | SK-MEL-5 melanoma 66.6% | UACC-62 melanoma 51.8% | LOX IMVI melanoma 79.4% | SK-MEL-28 melanoma 67% | SK-MEL-2 melanoma 83.5%
